According to PubChem BioAssay (NCATS):
Records with an inconclusive call do not appear. Where a call stands in place of a potency, no number is given. Activity calls are given as the source filed them. Unless noted, calls follow the shape of the dose curve; as a rule, active = well fitted curve in the direction sought with a large enough effect; inconclusive = small, poorly fitted or top-dose-only effect, or another doubt; inactive = no such curve, though single readings can be large; an effect the other way counts as inactive or inconclusive.

Assays:
[1] = target: Pyruvate kinase (Leishmania mexicana) (UniProt Q27686); assay: qHTS Validation Assay for Inhibitors of Leishmania Mexicana Pyruvate Kinase (AID 945); also: potency is read from the fitted curve at half-maximal effect
Outline: (§1)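 Eight-point qHTS titrations; enzyme 0.2 nM LmPYK (E451W mutant); substrates 0.5 mM PEP, 0.1 mM ADP; 7 mM MgCl2; 1 h room temperature; PKLight luminescence normalized to neutral control.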

[2] = target: Pyruvate kinase PKM (Homo sapiens) (UniProt P14618); assay: qHTS Assay for Activators of Human Muscle Pyruvate Kinase (AID 954; active = well fitted curve in the direction sought with a large enough effect, not every such curve was filed as active)
Outline: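 Enzyme was run at intermediate activity so both inhibitors and activators could be detected. ATP formed from ADP and PEP by 0.1 nM human PKM2 during a 1 h room-temperature incubation was quantified by coupled luciferase luminescence.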

[3] = target: Pyruvate kinase PKM (Homo sapiens) (UniProt P14618); assay: qHTS Assay for Inhibitors of Human Muscle Pyruvate Kinase (AID 958)
Outline: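 ATP production by PKM2 detected via luciferase luminescence after 1 h room-temperature reaction (0.1 nM enzyme, PEP at Km 0.5 mM, ADP 0.1 mM, pH 7.2 imidazole buffer). Inhibition scaled to no-enzyme control; activation referenced to 0.3 nM enzyme wells.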

[4] = target: Pyruvate kinase (Leishmania mexicana) (UniProt Q27686); assay: qHTS Validation Assay for Activators of Leishmania Mexicana Pyruvate Kinase (AID 959)
Outline: as §1

Sequence of Pyruvate kinase PKM (Homo sapiens) (P14618 whole entry, looked up): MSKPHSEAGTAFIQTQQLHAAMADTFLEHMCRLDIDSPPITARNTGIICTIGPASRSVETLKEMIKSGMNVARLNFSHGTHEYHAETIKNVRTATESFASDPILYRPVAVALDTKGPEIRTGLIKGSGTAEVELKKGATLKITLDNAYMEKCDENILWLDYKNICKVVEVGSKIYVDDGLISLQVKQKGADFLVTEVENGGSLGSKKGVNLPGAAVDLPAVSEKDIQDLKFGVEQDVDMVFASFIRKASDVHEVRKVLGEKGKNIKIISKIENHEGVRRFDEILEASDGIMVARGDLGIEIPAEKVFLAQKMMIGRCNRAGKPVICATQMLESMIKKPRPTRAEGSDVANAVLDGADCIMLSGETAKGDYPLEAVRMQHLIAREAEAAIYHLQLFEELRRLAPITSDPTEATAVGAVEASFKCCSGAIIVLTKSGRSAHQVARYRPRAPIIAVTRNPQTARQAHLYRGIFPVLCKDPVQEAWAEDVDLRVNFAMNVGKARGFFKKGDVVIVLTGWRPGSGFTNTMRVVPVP
Sequence of Pyruvate kinase (Leishmania mexicana) (Q27686 2-499 E452W): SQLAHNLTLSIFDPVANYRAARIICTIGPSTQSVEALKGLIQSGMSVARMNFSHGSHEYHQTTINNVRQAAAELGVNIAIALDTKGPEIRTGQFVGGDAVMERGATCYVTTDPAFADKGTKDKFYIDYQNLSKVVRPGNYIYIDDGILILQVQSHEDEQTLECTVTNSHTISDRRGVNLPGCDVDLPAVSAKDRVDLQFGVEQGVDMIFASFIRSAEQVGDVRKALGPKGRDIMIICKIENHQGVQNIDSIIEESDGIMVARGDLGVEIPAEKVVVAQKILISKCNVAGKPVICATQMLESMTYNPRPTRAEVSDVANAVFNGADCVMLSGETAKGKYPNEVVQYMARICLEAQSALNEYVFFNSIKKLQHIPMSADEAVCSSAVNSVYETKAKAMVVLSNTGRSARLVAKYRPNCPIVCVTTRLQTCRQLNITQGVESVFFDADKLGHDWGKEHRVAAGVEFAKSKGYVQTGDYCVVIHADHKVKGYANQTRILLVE

Row | Structure (SMILES) | Potency [1] | outcome [2] | Potency [3] | Potency [4]
1 | N=C(N)SCCN | inactive | inactive |  | 
2 | O=C(O)C1=CC(=C(c2ccc(O)c(C(=O)O)c2)c2ccc(O)c(C(=O)O)c2)C=CC1=O | inactive |  | inactive | 
3 | O=C(O)/C(=C/c1c(C(=O)O)[nH]c2cc(Cl)cc(Cl)c12)c1ccccc1 | inactive | inactive |  | 
4 | NCCS(=O)O | inactive | inactive |  | 
5 | C=CCn1c(=O)c2c(nc(-c3ccc(S(=O)(=O)O)cc3)n2C)n(C)c1=O | inactive | inactive |  | 
6 | Nc1ccc(-c2nc3ccc(-c4nc5ccc(N)cc5[nH]4)cc3[nH]2)cc1 |  | inactive |  | inactive
7 | O=C(O)Cc1c[nH]c2ccc(O)cc12 | inactive | inactive |  | 
8 | CN(C)S(=O)(=O)c1ccc2c(c1)/C(=C/c1cc3c([nH]1)CCCC3)C(=O)N2 | inactive | inactive |  | 
9 | O=C1Cc2c([nH]c3ccc(Br)cc23)-c2ccccc2N1 |  | inactive |  | inactive
10 | Nc1ncnc2c1c(-c1ccc(Oc3ccccc3)cc1)cn2C1CCCC1 | inactive | inactive |  | 
11 | Cc1nc(N=Nc2ccc(S(=O)(=O)O)cc2S(=O)(=O)O)c(COP(=O)(O)O)c(C=O)c1O | inactive |  |  | 3.98 µM (active)
12 | CC(C)(C)c1cc(/C=C(\C#N)C(N)=S)cc(C(C)(C)C)c1O | inactive | inactive |  | 
13 | CCCCCCCCCCCCCCSCC(=O)O | inactive | inactive |  | 
14 | NC(=Nc1ccccc1)NC(=O)c1nc(Cl)c(N)nc1N | inactive | inactive |  | 
15 | O=c1[nH]c2cc(Cl)ccc2c(O)c1-c1ccc(Oc2ccccc2)cc1 | inactive | inactive |  | 
16 | N=C(N)SCCc1cnc[nH]1 | inactive | inactive |  | 
17 | CCN(c1nc(N)c(C(=O)N=C(N)N)nc1Cl)C(C)C | inactive | inactive |  | 
18 | CCCn1c(=O)c2c(ncn2C)n(CCC)c1=O | inactive | inactive |  | 

Row | Structure (SMILES) | Potency [1] | outcome [2] | Potency [3] | Potency [4]
19 | Nc1ccc(-c2ccc3ccccc3n2)cc1 | 12.6 µM (active) |  | 12.6 µM (active) | inactive
20 | CNCCNS(=O)(=O)c1cccc2cnccc12 | inactive | inactive |  | 
21 | N#Cc1cc2nc(O)c(O)nc2cc1[N+](=O)[O-] | inactive | inactive |  | 25.1 µM (active)
22 | NS(=O)(=O)c1cccc2c1c([N+](=O)[O-])cc1nc(O)c(O)nc12 | inactive |  | inactive | 
23 | c1ccc2nc(C3=NCCN3)ccc2c1 | inactive | inactive |  | 
24 | CCCCOC(=O)NS(=O)(=O)c1sc(CC(C)C)cc1-c1ccc(Cn2c(CC)nc3c(C)cc(C)nc32)cc1 | inactive | inactive |  | 
25 | C[N+](C)(C)CC=O | inactive | inactive |  | 
26 | CNC(=O)c1cc2c(cn1)[nH]c1ccccc12 |  |  |  | inactive
27 | CCCOC(=O)c1c(-c2ccccc2)nc(CC)c(C(=O)SCC)c1CCC | inactive | inactive |  | 
28 | CC(C)(CO)Cc1cc(C(C)(C)C)c(O)c(C(C)(C)C)c1 | inactive | inactive |  | 
29 | COc1cc2c(CCNC(C)=O)c[nH]c2cc1O | inactive | inactive |  | 
30 | Cc1nc(N=Nc2ccc(C(=O)O)cc2)c(COP(=O)(O)O)c(C=O)c1O | inactive | inactive |  | 5.01 µM (active)
31 | Cn1cc(C(=O)OCC2CCN(CCNS(C)(=O)=O)CC2)c2ccccc21 | inactive | inactive |  | 
32 | O=C(O)c1cccnc1C(=O)O | inactive | inactive |  | 
33 | Cn1c(=O)c2[nH]c(C3CCCC3)nc2n(C)c1=O | inactive | inactive |  | 
34 | COc1cc(/C=C(\C#N)C(=O)c2ccc(O)c(O)c2)cc(I)c1O | inactive | inactive |  | 15.8 µM (active)
35 | O=c1[nH]c2ccccc2c2ccccc12 | inactive | inactive |  | 
36 | N#C/C(=C\c1ccc(O)c(O)c1)C(=O)NCCCNC(=O)/C(C#N)=C/c1ccc(O)c(O)c1 |  | inactive |  | 
